Experimental data as given in PubChem BioAssay (EPA / NIEHS).
Active and inactive are the calls of the source. Rule for the calls: active = hit-call score of the fitted dose curve at least 0.9, where 1 is the maximum; inactive = score below 0.9.

assay: ATG_PBREM_CIS: Attagene CIS-FACTORIAL HepG2 Assay for human Phenobarbital-responsive Enhancer Module (PBREM) (AID 2282955); conditions: HepG2 PBREM cis-reporter, Attagene multiplexed transcription; actives raise or lower the signal
Procedure: ATG_CIS is a cell-based, multiplexed-readout assay that uses HepG2, a human liver cell line, with measurements taken at 24 hours after chemical dosing in a 24-well plate.ATG_PBREM_CIS is one of 52 assay component(s) measured or calculated from the ATG_CIS assay. It is designed to make measurements of mRNA induction, a form of inducible reporter, as detected with fluorescence intensity signals by Reverse transcription polymerase chain reaction (RT-PCR) and Capillary electrophoresis technology.Data from the assay component ATG_PBREM_CIS was analyzed into 1 assay endpoint. This assay endpoint, ATG_PBREM_CIS, was analyzed with bidirectional fitting relative to DMSO as the negative control and baseline of activity. Using a type of inducible reporter, measures of mRNA for gain or loss-of-signal activity can be used to understand the reporter gene at the transcription factor-level as they relate to the gene NR1I3. Furthermore, this assay endpoint can be referred to as a primary readout, because this assay has produced multiple assay endpoints where this one serves a reporter gene function. To generalize the intended target to other relatable targets, this assay endpoint is annotated to the nuclear receptor intended target family, where the subfamily is non-steroidal.
Human liver HepG2 cells are transiently transfected with multiple reporter transcription units (MRTUs) in 6-well plates using FuGene 6 reagent (Roche; 3 ml FuGene/1 mg DNA). The MRTU constructs are regulated by a cis-regulating element (promoter). […] A major difference between the CIS and TRANS system is that in CIS activities of endogenous TFs are measured, whereas the TRANS assay evaluates changes in activities of exogenous, chimeric NR-Gal4 proteins. […] At the end of 24 hour incubation, total RNA was isolated using TriZol reagent (Invitrogen). The isolated RNA is then reverse-transcribed using oligo(dT) primer and Mo-MLV reverse transcriptase (Invitrogen) with DNAse I (Ambion) treatment for 30 min. The one-tenth of the produced cDNA was amplified by PCR using Taq DNA polymerase (Invitrogen) and two reporter sequence-specific primers. The PCR products were fluorescently labeled by primer extension with 6-arboxyfluorescein (6-FAM) 5'-labeled reporter sequence-specific primer (2 min at 95 C, 20 s at 68 C and 10 min at 72 C) and these products were digested with 5U of HpaI (New England Biolabs) for 2h at 37 C. The fragments were purified using Qiaquick PCR columns (Qiagen), analyzed on an ABI 3130xL genetic analyzer (Applied Biosystems) with peak positions identified by using a set of X-rhodamine (ROX)-labeled MapMarker1000 molecular weight standards (BioVentures). The raw capillary electrophoresis data was processed using Attagraph software (Attagene).

Question: Which outcome does the source give for NC(=O)C(F)(F)C(F)(F)C(F)(F)C(F)F here?
Answer: The outcome was “inactive”.

Question: For CC(C)(C)C(=O)C1C(=O)c2ccccc2C1=O, which AC50 is on record?
Answer: Its AC50 is 27.8 µM (active).

Question: Which outcome does the source give for FC(F)(F)C(F)(F)C(F)(F)C(F)(F)C(F)(F)C(F)(F)C(F)(F)CCI here?
Answer: Its outcome is “inactive”.

Question: For CCOCN(C(=O)CS(=O)(=O)O)c1c(C)cccc1CC, which outcome is on record?
Answer: The outcome was “inactive”.

Question: For Brc1nc2ccccc2s1, which outcome is on record?
Answer: The outcome was “inactive”.

Question: For CCCCCCCCCCCC(=O)Cl, which outcome is on record?
Answer: The outcome was “inactive”.

Question: With Brc1ccccn1 as the compound, how does the outcome read?
Answer: The outcome was “inactive”.

Question: Which outcome does the source give for NC(=O)C(F)(F)C(F)(F)C(F)(F)F here?
Answer: Its outcome is “inactive”.

Question: With CCCCCCCCCCCCC[N+](C)(C)Cc1ccccc1 as the compound, how does the outcome read?
Answer: Its outcome is “inactive”.

Question: With CCN(CC)c1ccc(C=O)c(O)c1 as the compound, how does the outcome read?
Answer: The outcome was “inactive”.

Question: With CCN(CC)c1ccc(C=O)cc1 as the compound, how does the outcome read?
Answer: The outcome was “inactive”.

Question: For CC(C)CC=C(C=O)c1ccccc1, which outcome is on record?
Answer: Its outcome is “inactive”.

Question: For COC(=O)c1ccc(C=O)cc1, which outcome is on record?
Answer: The outcome was “inactive”.

Question: For CC(C)OC(=O)COc1ccc(Cl)cc1Cl, which outcome is on record?
Answer: The outcome was “inactive”.

Question: With O=C(F)C1(F)C(F)(F)C(F)(F)C(F)(F)C(F)(F)C1(F)F as the compound, how does the outcome read?
Answer: The outcome was “inactive”.

Question: With O=C(O)C(F)(F)C(F)(F)C(F)(F)OC(F)(C(F)(F)F)C(F)(F)F as the compound, how does the outcome read?
Answer: The outcome was “inactive”.

Question: With C=CC(=O)OCC(F)(F)C(F)(F)C(F)(F)C(F)(F)C(F)(F)C(F)(F)C(F)(F)C(F)F as the compound, how does the outcome read?
Answer: The outcome was “inactive”.

Question: Which outcome does the source give for O=C=NCc1cccc(CN=C=O)c1 here?
Answer: Its outcome is “inactive”.

Question: With CSc1ccc(Cl)cc1 as the compound, how does the outcome read?
Answer: Its outcome is “inactive”.

Question: Which outcome does the source give for Nc1cccnc1N here?
Answer: The outcome was “inactive”.

Question: For O=C(Cl)C(F)(F)C(F)(F)C(F)(F)C(F)(F)C(F)(F)C(F)(F)C(F)(F)F, which outcome is on record?
Answer: Its outcome is “inactive”.

Question: With CCCCOC(=O)C(C)O (stereo not given) as the compound, how does the outcome read?
Answer: The outcome was “inactive”.

Question: Which outcome does the source give for NCC(F)(F)C(F)(F)C(F)(F)C(F)(F)C(F)(F)C(F)(F)C(F)(F)C(F)(F)F here?
Answer: Its outcome is “inactive”.

Question: Which outcome does the source give for CCCCOC(=O)[C@H](C)O here?
Answer: Its outcome is “inactive”.

Question: For CC1=CCC2C(=O)OC(=O)C2C1 (stereo not given), which outcome is on record?
Answer: Its outcome is “inactive”.

Question: With CCc1cc(Cc2cc(CC)c(N)c(CC)c2)cc(CC)c1N as the compound, how does the outcome read?
Answer: The outcome was “inactive”.

Question: With Nc1c(Br)cc([N+](=O)[O-])cc1Br as the compound, how does the outcome read?
Answer: The outcome was “inactive”.

Question: Which outcome does the source give for Cc1cccc(C)n1 here?
Answer: Its outcome is “inactive”.

Question: Which outcome does the source give for CCN(CC)c1ccc2c(c1)Oc1cc(N(CC)CC)ccc1C21OC(=O)c2ccccc21 here?
Answer: The outcome was “inactive”.

Question: With OCC(F)(F)C(F)(F)C(F)(F)C(F)(F)C(F)(F)C(F)(F)C(F)(F)C(F)(F)CO as the compound, how does the outcome read?
Answer: The outcome was “inactive”.

Question: For CC(=O)CCC(C)C, which outcome is on record?
Answer: The outcome was “inactive”.

Question: For CCCCCCCCCCCCCCCCC, which outcome is on record?
Answer: The outcome was “inactive”.

Question: For CCn1c2ccccc2c2ccccc21, which outcome is on record?
Answer: Its outcome is “inactive”.

Question: With CC1=CC2C3C=CC(C3)C2C1C (stereo not given) as the compound, how does the outcome read?
Answer: The outcome was “inactive”.

Question: Which outcome does the source give for FC(F)(F)C(F)(F)C(F)(F)C(F)(F)C(F)(F)C(F)(F)CC[Si](Cl)(Cl)Cl here?
Answer: Its outcome is “inactive”.

Question: With CC(C)C(=O)OCc1ccccc1 as the compound, how does the outcome read?
Answer: The outcome was “inactive”.

Question: With CO[Si](C)(CCC(F)(F)C(F)(F)C(F)(F)C(F)(F)C(F)(F)C(F)(F)F)OC as the compound, how does the outcome read?
Answer: The outcome was “inactive”.

Question: With C[Si](C)O[Si](C)C as the compound, how does the outcome read?
Answer: Its outcome is “inactive”.

Question: For O=C1c2c(O)ccc(Nc3ccc(CCO)cc3)c2C(=O)c2c([N+](=O)[O-])ccc(O)c21, which AC50 is on record?
Answer: The AC50 was 38.6 µM (active).

Question: For NCC(F)(F)C(F)(F)C(F)(F)C(F)(F)C(F)(F)C(F)(F)F, which outcome is on record?
Answer: Its outcome is “inactive”.
